The panel holds about 83,000 compounds, 20% with a hit somewhere; the sample as a whole holds those more often.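 Treatment: one concentration, 48 hours, 96-well format. Scoring: percent growth, with anything below 10 considered active.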 Unmarked numbers belong to inactive results. The source made the active and inactive calls.
What follows are compounds tested on HL-60(TB) leukemia (assay: NCI-60 one-dose screen, 48 h (100 = growth as untreated, 0 = no growth, -100 = all killed)). Details: 10 µM unless noted.

SMILES	growth
Cc1cc(N(CCCNc2ccnc3cc(Cl)ccc23)Cc2ccco2)nc(Cl)n1	17.5%
CCCCC#Cc1c(/C=C(\CCCC)SCC)n(C)c(=O)[nH]c1=O	92.8%
NC(=S)N/N=C\c1nccc2c(C(F)(F)C(F)(F)C(F)(F)F)cccc12	-49.4% (active)
CC(C)C1=NOC(=O)C1=Cc1cn(-c2ccco2)nc1-c1ccccc1	3.89% (active)
O=C1C2=C(C(=O)c3c(O)ccc(O)c31)N(c1cccnc1)Cc1ccccc1O2	-23.5% (active)
COc1ccc2c(c1)c(-c1nc(-c3c[nH]c4ncccc34)cs1)cn2CCCN1CCCCC1	-60.8% (active)
F	28.1% [6.87 mM]
CN(C)CCN1C(=O)c2c(c3c4ccccc4n4c3c3c2c2ccccc2n3C2CC(O)C(O)C4(C)O2)C1=O (stereo not given)	32.5%
C[C@H]1[C@H]2[C@H]3CC[C@@H]4[C@@]5(C)CC[C@H](O)C(C)(C)[C@@H]5CC[C@@]4(C)[C@]3(C)CC[C@]23CO[C@]1(C)[C@@H](C(=O)/C=C\c1cccnc1)C3	47.5%
O=C(N/N=C/c1c(Cl)cccc1Cl)c1ccc(C(F)(F)F)nc1Nc1cccc(C(F)(F)F)c1	-44.5% (active)
CCOC(=O)/C=C\C(=O)NC(N)=O	74.9%
CN(C)CCOc1nc2c3cc([N+](=O)[O-])ccc3nn2c2ccccc12	11.7%
COc1cc(/C=C/c2cc(/C=C/c3ccc(O)c(OC)c3)n(-c3ccc(Cl)cc3)c(=O)n2)ccc1O	92.6%
Cc1nc2cc(-c3nn(C(C)C)c4ncnc(N)c34)ccc2o1	5.12% (active)
Cc1ncc(C(=O)Nc2ccc(CN3CCN(C)CC3)c(C(F)(F)F)c2)cc1C#Cc1cnc2cccnn12	-28.2% (active)
O=C(Nc1ccc(F)cc1)c1cc2cc(Nc3nc(-c4ccccc4)nc4ccccc34)ccc2oc1=O	102%
CCCCN=C(N)c1ccc(OCCSCCOc2ccc(C(N)=NCCCC)cc2)cc1	38.8%
C=C1C(=O)O[C@@H]2C3C(=C(C)CC[C@@H]12)CC1O[C@]13C (stereo not given in full)	77.6% [6.75 µM]
COc1ccc(/C=C/C(=O)c2cc3c(N)c(C(=O)Nc4ccccc4)sc3nc2C)cc1	2.92% (active)
C/C(=N\Nc1ccc2ccccc2n1)c1ccccn1	-39% (active)

SMILES	growth
Cc1cc(Nc2nc(C(=O)Nc3ccccc3)nc3ccccc23)n[nH]1	63.5%
COc1ccc(/C(C#N)=C/c2ccccc2OC)cc1	-0.826% (active)
CC(C)CCNCC(O)Cn1c2ccccc2c2ccccc21 (stereo not given)	-14.8% (active)
N#Cc1nc(-c2ccc(F)cc2)oc1S(=O)(=O)N1CCN(c2ccc(F)cc2)CC1	52.3%
CSc1nc(O)c(-c2ccccc2)c(=O)[nH]1	89.5%
Nc1ccc(-c2nc3cc(Oc4ccc(Oc5ccc6[nH]c(-c7ccc(N)cc7)nc6c5)cc4)ccc3[nH]2)cc1	103%
Cn1cc(-c2csc(-c3c[nH]c4ccc(F)cc34)n2)c2ccnc(Cl)c21	72%
COc1cc(-c2nn(-c3cccc(NC(=O)Nc4cc(C(F)(F)F)cc(C(F)(F)F)c4)c3)cc2-c2ccncc2)ccc1Cl	-20.2% (active)
CCCCCCCCCCSc1ncnc2nc[nH]c12	73.9%
OC(c1ccccc1)c1nnc(SCc2ccccc2)n1Cc1ccccc1 (stereo not given)	112%
CCCCCCCCSc1ncnc2c1ncn2CO	94.5%
C=C1C(=O)O[C@H]2[C@H]1CC/C(COC(=O)NCc1nc3ccccc3[nH]1)=C\CC[C@@]1(C)O[C@@H]21	17%
COc1ccc2nc(-c3ccc(-c4noc(-c5cc(OC)c(OC)c(OC)c5)n4)cc3)[nH]c2c1	74.4%
O=C(NC1CCCCCC1)c1ccc2c(=O)n3c(nc2c1)CCCCC3	144%
O=C(NCCCCCCNC(=O)OCc1ccc2c(Cl)cc(Cl)c(O)c2n1)OCc1ccc2c(Cl)cc(Cl)c(O)c2n1	-46.2% (active)
O=S(=O)(Nc1ccc(I)cc1F)c1ccc(-c2cnc(C3CC3)o2)cc1	17.1%
COc1ccc(OC)c([N+](=O)[O-])c1C(=O)CNC(C)=O	104%
CN1CCC(CNc2ccc3ncc(-c4cccc(OC(F)(F)F)c4)n3n2)CC1	-37.1% (active)
O=[N+]([O-])c1cccc([I+]c2ccccc2)c1	37.9%
CCCC(=O)Nc1ccccc1C(=O)O	94.1%

Source: PubChem BioAssay (NCI)
